Screening data: PubChem, several laboratories
Most compounds without a hit are left out; they make up all but 1.5% or so of the library.
CendR NRP1 mod = modulators of CendR peptide binding to human neuropilin-1; O14786; FAM-RPARPAR peptide binding to NRP-1, fluorescence polarization; inhibition, % at 25 µM; 360,000 compounds, 0.85% hits;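 active means inhibition or corrected inhibition above about 18%, plus a signal ratio from 0.5 to 1.5, limit read from the data, passing the limit was not always enough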
Target sequence (O14786 whole entry, looked up): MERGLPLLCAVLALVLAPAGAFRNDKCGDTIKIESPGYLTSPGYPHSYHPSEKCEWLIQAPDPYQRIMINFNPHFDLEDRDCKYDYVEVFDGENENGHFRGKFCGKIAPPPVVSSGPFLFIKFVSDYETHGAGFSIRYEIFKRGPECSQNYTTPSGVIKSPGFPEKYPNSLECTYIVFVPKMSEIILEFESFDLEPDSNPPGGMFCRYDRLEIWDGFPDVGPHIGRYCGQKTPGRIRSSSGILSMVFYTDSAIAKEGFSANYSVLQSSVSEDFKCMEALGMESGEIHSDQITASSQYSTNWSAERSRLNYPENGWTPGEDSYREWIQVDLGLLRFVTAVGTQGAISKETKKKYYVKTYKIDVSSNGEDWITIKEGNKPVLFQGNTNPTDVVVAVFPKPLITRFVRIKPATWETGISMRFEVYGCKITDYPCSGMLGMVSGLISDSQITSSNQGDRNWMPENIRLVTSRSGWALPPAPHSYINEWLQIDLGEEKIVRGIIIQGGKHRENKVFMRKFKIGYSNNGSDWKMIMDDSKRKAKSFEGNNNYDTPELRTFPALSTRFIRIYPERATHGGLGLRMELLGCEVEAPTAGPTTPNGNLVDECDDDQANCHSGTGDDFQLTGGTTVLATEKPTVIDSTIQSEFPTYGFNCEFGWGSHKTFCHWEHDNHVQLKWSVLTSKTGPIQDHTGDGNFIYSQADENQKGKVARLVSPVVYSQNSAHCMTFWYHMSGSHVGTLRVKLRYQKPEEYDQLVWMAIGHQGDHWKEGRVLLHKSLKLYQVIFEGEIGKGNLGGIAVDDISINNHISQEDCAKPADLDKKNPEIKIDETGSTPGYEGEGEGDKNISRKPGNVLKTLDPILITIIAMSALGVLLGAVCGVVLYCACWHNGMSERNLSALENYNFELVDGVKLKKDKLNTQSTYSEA
RAD52 anneal inh = RAD52 (human) annealing inhibition | P43351 | inhibition, % at 18.7 µM | 360,000 compounds, 0.46% hits | recombinant RAD52 DNA annealing, FRET fluorescence | AID 651710;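 active means every replicate showing at least 50% inhibition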
FID counter = displaces DNA intercalator in HCV helicase counter-screen; 290,000 compounds, 0.17% hits; AID 1845; DNA fluorescent intercalator displacement, fluorescence; inhibition, % at 7.9 µM; in the data active means inhibition above about 37%;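 further: higher means more ethidium bromide displaced from hairpin DNA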
RAD54 branch = blocks human RAD54 Holliday junction branch migration. Q92698. FAM/BHQ fluorescence. inhibition, % at 10.4 µM. 360,000 compounds, 0.14% hits. AID 602329;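 active means mean normalized replicate activity at least 40 and at least half of replicates scoring 40 or more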;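 further: inhibitors cause a drop in the FAM fluorescence signal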
Glyco luc inh = N-linked glycosylation inhibition | reporter increase, % at 12.5 µM | 360,000 compounds, 0.23% hits | AID 588692 | D54 ERlucT glycosylation luciferase reporter, 24 h; percent of 100 nM tunicamycin response;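 active means mean luciferase reporter signal, scaled so untreated is 0 and the glycosylation-blocking control 100, at or above a set limit in every replicate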;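 further: luciferase carries N-glycosylation sites so blocking glycosylation raises the light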
miR-122 sensor = inhibitors of miR-122 in Huh7 cells. 340,000 compounds, 0.3% hits. activation (reporter increase), % at 12.5 µM. Huh7 miR-122 Renilla luciferase sensor, 48 h; neutral wells = 0, positive control = 100;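 active means mean replicate activation score at least 90 and every replicate individually at or above 90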;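 further: higher luciferase means less miR-122 activity so hits act as miR-122 inhibitors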
Each line names hits and unclear results; the compound was inactive in the other large screens; [ ] = another dose, or the depositor's remark.

C[C@H]1CN([C@@H](C)CO)S(=O)(=O)c2ccc(C#CCN(C)C)cc2O[C@@H]1CN(C)S(C)(=O)=O	none (no result: CendR NRP1 mod, FID counter, Glyco luc inh)
COc1ccccc1CNS(=O)(=O)c1cc(-c2cc(C)no2)ccc1C(C)C	miR-122 sensor 106.9
CCCn1c(SCC(=O)Nc2nnc(-c3ccccc3)s2)nnc1-c1ccccn1	CendR NRP1 mod 27 (no result: RAD52 anneal inh)
C[C@H](CO)N1C[C@H](C)[C@@H](CN(C)Cc2ccc(Oc3ccccc3)cc2)Oc2ccc(NC(=O)CCCN(C)C)cc2C1=O	none (no result: CendR NRP1 mod, FID counter, Glyco luc inh)
Cc1c(NC(=O)Cn2nc(C(F)(F)F)c3c2CCCC3)c(=O)n(-c2ccccc2)n1C	CendR NRP1 mod 23 (no result: RAD52 anneal inh)
C[C@H]1CN([C@@H](C)CO)C(=O)Cc2cc(NC(=O)Nc3ccc(F)cc3)ccc2O[C@H]1CN(C)S(=O)(=O)c1cccs1	none (no result: CendR NRP1 mod, FID counter, Glyco luc inh)
O=C(COC(=O)c1ccccn1)c1ccc([N+](=O)[O-])cc1	CendR NRP1 mod 22
COc1ccc(NC(=O)Nc2cc(C)cc(C)c2)cn1	none
COc1ccc2c3c(n(C)c2c1)[C@@H](CO)N(Cc1cc(F)ccc1F)CC31CCN(C(=O)C2CC2)CC1	none (no result: CendR NRP1 mod, FID counter, RAD54 branch, Glyco luc inh, miR-122 sensor)
COC(=O)C[C@H]1CC[C@H]2[C@@H](COc3ccc(NC(=O)Nc4ccc(Cl)cc4)cc3C(=O)N2C)O1	none (no result: CendR NRP1 mod, RAD52 anneal inh, FID counter, Glyco luc inh)
CCCc1cnc(NCCNCC(O)COc2ccc(Cl)c(Cl)c2)nc1 (configuration not stated)	FID counter 40.1
CNC(=O)C[C@H]1CC[C@@H]2[C@@H](COc3ccc(NC(=O)c4cc(F)cc(F)c4)cc3C(=O)N2C)O1	none (no result: CendR NRP1 mod, FID counter, Glyco luc inh)
CC(=O)c1ccc(NS(=O)(=O)c2ccc3c(c2)N(C(C)=O)CCO3)cc1	none (no result: miR-122 sensor)
COc1cc(NC(=O)c2ccccc2OCc2ccccc2)cc(OC)c1OC	Glyco luc inh 28
CC1=C([C@H](O)c2ccccc2)[C@H](CO)n2c(=O)n(-c3ccccc3)c(=O)n2C1	none (no result: CendR NRP1 mod, FID counter, RAD54 branch, Glyco luc inh, miR-122 sensor)
C=CCc1c(OC(C)=O)c2ccccc2n(C)c1=O	CendR NRP1 mod 25.0
CC1CCc2cc(F)ccc2N1C(=O)c1cccs1 (configuration not stated)	none
CCCCN(c1ccccc1)S(=O)(=O)c1ccc2c(c1)CCN2C(=O)CCC(=O)O	CendR NRP1 mod 25.2 (no result: RAD52 anneal inh, RAD54 branch, miR-122 sensor)
O=C(CSc1ncnc2nc[nH]c12)c1ccc([N+](=O)[O-])cc1	Glyco luc inh 45 (no result: RAD54 branch, miR-122 sensor)
C[C@H](CO)N1C[C@H](C)[C@H](CN(C)Cc2ccc(F)cc2)Oc2ncc(C3=CCCC3)cc2C1=O	none (no result: CendR NRP1 mod, FID counter, Glyco luc inh)
COc1cc(S(=O)(=O)N(Cc2ccco2)C2CCCC2)ccc1-n1cnnn1	none
C[C@H](CO)N1C[C@H](C)[C@@H](CN(C)Cc2ccc(C(F)(F)F)cc2)Oc2ccc(N(C)C)cc2CC1=O	none (no result: CendR NRP1 mod, FID counter, Glyco luc inh)
CC(=O)N(C)C[C@@H]1OCc2ccccc2-c2ccccc2C(=O)N([C@@H](C)CO)C[C@H]1C	none (no result: CendR NRP1 mod, FID counter, Glyco luc inh, miR-122 sensor)
CCN(CC)CCCNC(=O)c1ccc(N2CCCCC2)c(NS(=O)(=O)c2ccc(C)cc2)c1	FID counter 51 (no result: RAD54 branch, miR-122 sensor)
Cc1ccc(NS(=O)(=O)c2cc(-c3cc(C)no3)ccc2C(C)C)nc1	miR-122 sensor 99.1
CCC(=O)N1CC2(C1)[C@H](c1ccc(C3=CCCC3)cc1)[C@H](CO)N2C(=O)COC	none (no result: CendR NRP1 mod, FID counter, RAD54 branch, Glyco luc inh, miR-122 sensor)
CCCCNS(=O)(=O)c1ccc2nc(-c3cccnc3)cc(C(=O)NC3CCCC3)c2c1	miR-122 sensor 97 (no result: RAD54 branch)
CCc1c(OC(C)=O)c2ccccc2n(C)c1=O	none
c1cc2c(cc1Cn1cnnn1)OCO2	CendR NRP1 mod 22 (no result: RAD52 anneal inh)
N#C[C@@H]1[C@@H](c2ccc(C#CC3CCCC3)cc2)[C@H](CO)N1C(=O)c1cccc(F)c1	none (no result: CendR NRP1 mod, FID counter, RAD54 branch, Glyco luc inh, miR-122 sensor)
CCCCN(C)C(=O)c1cc2cc3ccc(OC)cc3nc2o1	none
Cn1c(CNC(=O)c2ccccc2F)nnc1SCC(=O)c1ccccc1	CendR NRP1 mod 27.0 (no result: miR-122 sensor)
COc1c2c(c3c(c1OC)c(=O)c1ccccc1n3C)OCO2	CendR NRP1 mod 25.8 (no result: FID counter)
COc1ccc(/C=C/C(=O)O)cc1S(=O)(=O)Nc1ccc2c(c1)OCO2	CendR NRP1 mod 26
CCOC(=O)c1cc([N+](=O)[O-])cc([N+](=O)[O-])c1Sc1ncnc2nc[nH]c12	Glyco luc inh 99 (no result: FID counter, RAD54 branch)
COc1ccc(NC(=O)N(C)C[C@H]2Oc3ccc(NS(=O)(=O)c4ccc(OC)cc4)cc3CC(=O)N([C@@H](C)CO)C[C@@H]2C)cc1	none (no result: CendR NRP1 mod, FID counter, Glyco luc inh)
COc1ccc(C(=O)c2coc3c2C(=O)C(=O)c2ccccc2-3)cc1	CendR NRP1 mod 25
O=C1CCn2c1c(O)c1ccccc1c2=O	none (no result: FID counter, RAD54 branch, miR-122 sensor)
COc1ccc(/C=N/NC(=O)c2sccc2OCc2ccc(F)cc2)cc1OC	Glyco luc inh 38 (no result: RAD52 anneal inh)
Cc1ccc(S(=O)(=O)Nc2ccc3c(c2)OCCO3)cc1C	none (no result: RAD54 branch, miR-122 sensor)
O=C(CSc1cccc[n+]1[O-])Nc1cc(S(=O)(=O)N2CCOCC2)ccc1Cl	none (no result: RAD52 anneal inh, RAD54 branch, miR-122 sensor)
O=S(=O)([N-]c1nc2ccccc2nc1-n1cc[n+](Cc2ccccc2)c1)c1ccc(Br)cc1	Glyco luc inh 48
Cc1ccc(C)c(S(=O)(=O)N2CCN(C(=O)CSc3ccccc3F)CC2)c1	CendR NRP1 mod 24 (no result: miR-122 sensor)
COc1cccc(C#Cc2ccc([C@H]3[C@@H](CO)N4C(=O)CN(C(=O)Cc5ccccc5)C[C@H]34)cc2)c1	none (no result: CendR NRP1 mod, FID counter, RAD54 branch, Glyco luc inh, miR-122 sensor)
COc1ccc(Cn2c(C3CC3)nc3ccc(NC(=O)c4cccnc4)cc3c2=O)cc1	CendR NRP1 mod 32 (no result: RAD52 anneal inh)
CCOc1c2ccc(C(=O)NCCc3cccs3)cc2nn1CC	CendR NRP1 mod 25
C[C@@H]1CCCCO[C@@H](CN(C)Cc2ccc3c(c2)OCO3)[C@H](C)CN([C@H](C)CO)C(=O)c2cc(NS(C)(=O)=O)ccc2O1	none (no result: CendR NRP1 mod, RAD52 anneal inh, FID counter, RAD54 branch, Glyco luc inh)
CCN(CC(=O)NCc1cccs1)C(=O)c1ccc(S(=O)(=O)N(C)c2ccccc2)cc1	CendR NRP1 mod 21 (no result: FID counter)
COc1ccccc1CN1CCNC(=O)C1CC(=O)NC1CCCCCC1 (configuration not stated)	CendR NRP1 mod 26
Cc1cc(C)cc(NC(=O)C(C)N2C(=O)c3ccccc3C2=O)c1 (configuration not stated)	none
C#CCOCCOCCOCCNc1nc(N2CCN(C(=O)[C@H](CCC(=O)O)n3cc(C(N)Cc4ccc(O)cc4)nn3)CC2)nc(N2CCN(C(=O)[C@H](Cc3cc4ccccc4[nH]3)n3cc(C(N)CC(C)C)nn3)CC2)n1 (some centres not stated)	none (no result: CendR NRP1 mod, RAD52 anneal inh, RAD54 branch, Glyco luc inh, miR-122 sensor)
O=C(O)C1=C[C@H](c2ccc3c(c2)OCO3)C[C@H](OCCCCO)O1	none (no result: FID counter)
O=C(/C=C/c1ccco1)Nc1nnc(-c2ccco2)s1	Glyco luc inh 34.6 (no result: RAD54 branch, miR-122 sensor)
C[C@@H]1CN([C@@H](C)CO)C(=O)c2cccc(NS(=O)(=O)c3ccc(F)cc3)c2O[C@@H]1CN(C)Cc1ccc(C(=O)Nc2ccccc2N)cc1	miR-122 sensor 94[16.7 µM] (no result: CendR NRP1 mod, FID counter, Glyco luc inh)
C[C@@]12C(=O)Nc3cc(Cl)ccc3C(=O)N1[C@H]1c3cc(Cl)ccc3OC[C@@H]1[C@@H]2c1ccccc1	none (no result: FID counter, miR-122 sensor)
COc1ccc2cc3[n+](cc2c1O)CCc1cc2c(cc1-3)OCO2	CendR NRP1 mod 30.7 (no result: FID counter, RAD54 branch, Glyco luc inh, miR-122 sensor)
O=C(Nc1ccc(O)cc1)c1ccccc1OCc1ccccc1	none
C#CCOCCOCCOCCNc1nc(N2CCN(C(=O)Cn3cc(CCCN=C(N)N)nn3)CC2)nc(N2CCN(C(=O)Cn3cc(CC(C)O)nn3)CC2)n1 (configuration not stated)	CendR NRP1 mod 25 (no result: RAD52 anneal inh, FID counter)
